Screening data from PubChem.
Hits are enriched below; roughly 3.7% of the tested compounds scored in any of these assays.
PTHR1 ag: PTHR1 (human) receptor agonism. HEK293 GP2 PTHR1 cells, GloSensor cAMP luminescence, 1 h. Potency, µM (top dose mostly 115 µM), most hits filed as activators. Q03431. 410,000 tested, 0.075% active; note: nearly all actives have a fitted effect of over 55% in size
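HEK-293-derived GP2 cells expressing PTHR1 and a GloSensor cAMP reporter, 3,000/well, plated overnight, given luciferin plus IBMX (each 0.5 mM as added) for 1 h at 37 °C, then compound for 1 h at 37 °C. Luminescence was read after 15 min at room temperature.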
BRCA1 expr up: increases BRCA1 expression | AID 624202 | Potency, µM (doses to about 46.1 µM), actives largely listed as activators | MCF7-BRCA1-FFLuc reporter, luminescence, 48 h; response scale: scaled: vehicle 0%, 10 µM genistein 100% | 380,000 tested, 1.1% active; note: nearly all actives have a fitted effect of over 80% in size
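MCF7-BRCA1-FFLuc, 2000 cells/well; 2 h attach, 37 °C/5% CO2; compound 48 h; luciferase substrate 15 min; luminescence end-point. Norm. to genistein 10 microM max activation and DMSO; concentration-response curves fitted.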
B2AR arrestin: agonists driving beta-arrestin recruitment to human beta2-adrenergic receptor. 330,000 tested, 0.02% active. Potency, µM (highest dose often 46.1 µM), hits mostly activators. beta-arrestin recruitment to beta2AR, cell-based reporter. P07550; note: nearly all actives have a fitted effect of over 65% in size
D3 antag: blocks the human D3 dopamine receptor. P35462. D3R cells, DiscoveRx beta-arrestin luminescence, antagonist mode; hits give low values. max response, negative = inhibition, %. 360,000 tested, 2.5% active. AID 652054; in the data active = max response below about -50%; inconclusive = no clear call, values can overlap the other calls
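Cells expressing the human receptor were seeded at 1500 cells/well, incubated overnight at 37 degrees C in 5% CO2, then exposed to library compounds with dopamine controls for 90 minutes at 37 degrees C before luminescent detection.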
D3 ag: agonists of human D3 dopamine receptor; P35462; D3R DiscoveRx beta-arrestin cells, luminescence, 90 min; max activation, %; 410,000 tested, 0.58% active; AID 652048; in the data active = max activation above about 30%
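Agonist-mode cell screen: cells plated at 1500/well and incubated overnight at 37 °C, then exposed to library compounds for 90 min at 37 °C. Detection reagent was added for 30–60 min at room temperature, and luminescence was read.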
RGS4 inhibitor: inhibitors of human regulator of G protein signaling 4. P49798. Transcreener GDP fluorescence polarization, RGS4-accelerated GTP hydrolysis. Potency, µM (series often up to 114 µM), actives largely listed as inhibitors. 390,000 tested, 0.039% active. AID 504845; note: nearly all actives have a fitted effect of over 75% in size
Target sequence (P49798 whole entry, looked up): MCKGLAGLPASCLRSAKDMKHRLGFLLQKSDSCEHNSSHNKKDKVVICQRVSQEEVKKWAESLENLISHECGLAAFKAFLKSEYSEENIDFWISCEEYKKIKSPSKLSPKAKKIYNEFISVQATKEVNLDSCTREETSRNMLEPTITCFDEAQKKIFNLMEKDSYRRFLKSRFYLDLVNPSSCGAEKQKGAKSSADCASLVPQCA
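MLSMR compounds (23 nl, pin-transferred) preincubated 10 min at room temperature with a 500nM (2x) first reagent, then RGS4 at 900nM (2x) plus Transcreener GDP mix added; fluorescence polarization (620/688 nm) read before and after 90 min at 30 °C.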
Hits are given with their value; – = inactive; ? = inconclusive; · = not tested or not shown; [ ] = another dose, or the depositor's remark. Unless noted, calls come from the whole dose curve; as a rule, active = well fitted curve in the direction sought with a large enough effect; inconclusive = small, poorly fitted or top-dose-only effect, or another doubt; inactive = no such curve, though single readings can be large; an effect the other way counts as inactive or inconclusive.

SMILES	PTHR1 ag	BRCA1 expr up	B2AR arrestin	D3 antag	D3 ag	RGS4 inhibitor
OCCN1CCN(c2cc(-c3ccccc3)c3ccccc3n2)CC1	–	–	–	-81	–	–
COC(=O)Cc1ccc(N(Cc2ccccc2F)S(=O)(=O)c2ccc(Cl)cc2)cc1	–	–	–	-56	–	–
CCn1cc2nc(SCC(=O)Nc3ccc(OC)c(OC)c3)n(Cc3ccc(Cl)cc3)c(=O)c2n1	–	–	·	·	–	–
O=C(Nc1ccc(F)cc1F)c1c(C(F)(F)F)ccnc1Oc1cccc(C(F)(F)F)c1	–	–	–	-58	–	–
CCOC(=O)c1cc2c(nc1NC(=S)NCc1ccccc1)CCCC2	–	4.47µM	–	–	–	–
CCCCn1cnc2c(SCc3cccc(F)c3)nc(N)nc21	–	–	·	–	–	–
CCOc1ccc(NC(=O)c2ccc(NC(=S)NC3CC3)cc2)cc1	–	–	–	–	–	–
O=[N+]([O-])c1cc(Cl)cc(/C=N/n2cnnc2)c1O	–	–	–	-56.9	–	–
CCN(CC)CCCNC(=O)c1cc2c(-c3cccc(OC)c3)nn(C)c2s1	–	–	–	-82.2	–	–
O=C1C(Cl)=C(N2CCC(C(=O)O)CC2)C(=O)c2ccccc21	–	–	–	-53	–	–
CC(=O)Nc1ccc(S(=O)(=O)NN=Cc2ccc(Cl)c(Cl)c2)cc1	–	–	·	-71	–	–
Cc1cccc(N2CCN(S(=O)(=O)c3cc(Cl)ccc3Cl)CC2)c1C	–	–	·	·	65	–
Cc1cc(Cl)c(S(=O)(=O)N2CCN(c3cccc(C)c3C)CC2)cc1OCC(N)=O	–	–[1.84 µM]	–	–	–	–
CCN(CC)CCCN(C(=O)c1ccc(OC)cc1)c1nc(-c2ccc(OC)cc2)cs1	–	–	–	–	–	–
O=C(CSc1ncnc2nc[nH]c12)c1ccccc1	–	–	–	–	–	–
Cc1cc(C)c(C)c(S(=O)(=O)NCC(=O)Nc2ccc(F)cc2)c1C	–	–	–	–	–	–
COc1ccc(-c2cc(C(=O)O)c(C)o2)cc1OC	–	?	–	–	–	–
CN(CC(=O)Nc1cccc(F)c1)C(=O)c1cc(=O)[nH]c2ccccc12	–	–	–	–	–	–
Cc1ccc(Nc2cc(C)nc(-c3ccccc3O)n2)cc1	–	–	–	–	–	–
COC(=O)C1=[N+]([O-])OC(C(=O)OC)C1c1c[nH]c2ccccc12 (stereo not drawn)	–	–	–	-56	–	–
Cc1ccc(-c2ccc3c(c2)O[C@H](CN(C)C(=O)Nc2ccc(C(F)(F)F)cc2)[C@H](C)CN([C@H](C)CO)S3(=O)=O)cc1	–	–	·	–	–	·
Cc1ccc(-c2csc(-c3nc(-c4ccc(Br)s4)cs3)n2)cc1	–	·	·	·	–	–
Cc1ccc(OCCCSc2nc(-c3ccc(C(C)(C)C)cc3)nc3cc(=O)[nH]n23)cc1C	–	·	·	·	33.4	–
CC1(C)CC(=O)c2cc(OCC(=O)NCCN3CCCc4ccccc43)ccc2O1	–	–	–	-67.5	–	–
Cn1c(CCN2CCCCC2)nc2cc(NS(=O)(=O)c3ccc(Cl)cc3)ccc21	–	–	–	-72	–	–
SMILES	PTHR1 ag	BRCA1 expr up	B2AR arrestin	D3 antag	D3 ag	RGS4 inhibitor
Cc1cn(CCC(=O)Nc2ccc(N3CCOCC3)cc2)c2ccccc12	–	10µM	–	–	–	–
Cc1cn([C@H]2C[C@H](O)[C@@H](CNCc3ccccc3)O2)c(=O)[nH]c1=O	–	–	·	–	–	·
COc1ccc(-c2cc(-c3ccccc3)nc(SCC(=O)Nc3ncc(C)s3)c2C#N)cc1	–	–	–	-56	–	–
CCn1cnc2c1c(=O)n(CC(=O)Nc1ccc3c(c1)OC(F)(F)O3)c(=O)n2Cc1ccccc1	–	–	–	-50	–	–
COc1ccc(N2C(=O)C3CC(C)=C(C)CC3C2=O)c(OC)c1 (stereo not drawn)	–	–	–	–	–	–
CCNC(=S)NCCN1CCOCC1	–	–	–	–	–	–
Cc1[nH]n(-c2cccc(Cl)c2)c(=O)c1-c1ccccc1	–	–	–	-52	–	–
COc1ccc(N2CCN(C(=O)CN3C(=O)NC(c4ccc(OC)cc4)(c4ccc(OC)cc4)C3=O)CC2)cc1	–	–	–	–	–	–
